Source: PubChem BioAssay (several laboratories)
Only some compounds are listed: those with a hit (about 12% of all), similar ones and a draw of the others.
ROMK primary: modulators of human ROMK potassium channel | Tet-inducible ROMK, thallium flux fluorescence; actives lie on both sides | 130,000 compounds, 2% hits | B-score at 10 µM | P48048;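 active = signal ratio slope over the read window, or its plate-corrected B-score, at least 3 SD from the plate mean, either direction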;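 note: B-score of the F/F0 ratio slope over 7 to 12 s after thallium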
Target sequence (P48048 whole entry, looked up): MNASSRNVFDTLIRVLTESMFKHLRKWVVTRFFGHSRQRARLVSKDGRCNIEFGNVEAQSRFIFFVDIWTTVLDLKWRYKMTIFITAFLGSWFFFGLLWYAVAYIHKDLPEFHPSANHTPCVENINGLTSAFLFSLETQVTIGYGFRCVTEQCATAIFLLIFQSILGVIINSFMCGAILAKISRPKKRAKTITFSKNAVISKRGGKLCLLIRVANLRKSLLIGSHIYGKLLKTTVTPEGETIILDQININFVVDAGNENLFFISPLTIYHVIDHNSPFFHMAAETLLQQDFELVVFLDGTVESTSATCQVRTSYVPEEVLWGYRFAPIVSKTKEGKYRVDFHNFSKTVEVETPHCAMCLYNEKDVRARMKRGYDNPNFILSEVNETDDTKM
INS promoter inh: TRM-6 insulin promoter activity inhibition | 130,000 compounds, 0.9% hits | AID 1273 | TRM-6 cells (human fetal islet line), insulin promoter-eGFP reporter, imaging; reporter expression induced with tamoxifen | inhibition, % at 2 µM;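 active = inhibition above the mean plus 3 SD, with well images judged a real hit on visual review, cut at about 60% in these data, passing the limit was not always enough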
WT yeast gro inh: growth inhibition of WT yeast, mitochondrial fusion screen; AID 1362; inhibition, % at 10 µM; mitochondrial fusion phenotypic screen, WT strain; 190,000 compounds, 2.1% hits; in the data active = inhibition above about 58%; tested in S. cerevisiae
L major viab: Leishmania major promastigote growth inhibition; 200,000 compounds, 9% hits; Leishmania major promastigotes, resazurin fluorescence viability; AID 1063; inhibition, % at 10 µM; in the data active = inhibition above about 50%;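 note: promastigotes grown with compound for 44 hours at 28 °C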
KCC2 mod: modulators of human KCC2 chloride dependent transport; KCC2 cells, thallium flux FluoZin-2 fluorescence; B-score of Tl+ flux slope (higher = more flux/activation; lower = inhibition) at 10 µM; 190,000 compounds, 2.2% hits; AID 1456;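 active = thallium flux slope and its plate-corrected score both differing from the plate sample mean at a set confidence after two filtering rounds, in either direction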;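 note: slope of fluorescence scaled to starting intensity during 10 to 20 s after thallium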
Ins promoter up: MIN6 insulin promoter up-regulation. MIN6 insulin promoter-GFP reporter, high-content imaging; hits give high values. AID 1625. z-score at 5 µM. 190,000 compounds, 0.3% hits;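 active = z-score above 3 at 5 µM with at least 500 cells counted in the well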
Starred values were filed as active, the others as inactive; . = not tested or not shown.

SMILES | ROMK primary | INS promoter inh | WT yeast gro inh | L major viab | KCC2 mod | Ins promoter up
COc1ccc2c(C)cc(SCC(=O)Nc3c(C)n(C)n(-c4ccccc4)c3=O)nc2c1 | . | 26 | -14 | -5 | -0.51 | -0.04
O=C(/C=C/c1ccc(Cl)cc1Cl)NCCN1CCOCC1 | . | . | 12 | 71* | -0.066 | -0.61
CCC1=C(OC(=O)N(CC)CC)N2C(=O)OC(=NCCc3c[nH]c4ccccc34)[C@]2(Cc2ccccc2)[C@H]2C1=CC[C@H]1C(=O)N(C)C(=O)[C@H]12 | . | . | . | . | -1.4 | 1.6
c1ccc(Oc2cccc(CN3CCCCC3)c2)cc1 | -0.87 | -23 | 12 | 100* | -0.098 | .
O=C(COc1ccc(-c2ccccc2)cc1)N/N=C/c1ccccc1Br | . | -10 | 12 | -3 | 0.81 | .
CC1=Nc2cc(C(=O)NCc3ccco3)ccc2Sc2ccc(C)cc21 | 0.45 | -62 | 22 | 59* | -2.4 | -0.42
Cc1ccc(NC(=O)c2ccccc2)s1 | . | 35 | 30 | 69* | 1.1 | -0.28
Cc1noc(/C=C/c2cccs2)c1S(=O)(=O)N1CCC(C(=O)NCCCN2CCCC(C)C2)CC1 (stereo not drawn) | -3.4 | . | -5 | 96* | 0.011 | -0.89
Cc1cccc(NC(=S)NC2CCCCCC2)c1C | -0.69 | 3 | 67 | 82* | 0.65 | 0.35
Cc1cc2c(cc1C)CSC(c1ccccc1OC(=O)C(C)(C)C)SC2 | -0.04 | -36 | 64* | 5 | -0.4 | 0.04
O=C(O)CC1NC(=O)N(c2ccccc2)C1=O (stereo not drawn) | . | -500 | -17 | -5 | -0.93 | 0.49
C#CCn1c(S(=O)(=O)Cc2ccc(F)cc2)nc(-c2ccccc2)c1-c1ccccc1 | . | -34 | 1 | 96* | -0.96 | -1.4
Cc1cccc(NC(=O)CCn2nc(C)cc2C)c1 | . | . | 0 | -5 | 1 | 0.31
CCCCC(=O)Oc1ccccc1C1SCc2cc(C)c(C)cc2CS1 | -0.55 | . | 8 | 8 | 0.65 | 0.17
CCCc1cc(=O)[nH]c(SCC(=O)NCCCC(=O)OCC)n1 | . | -11 | -15 | -10 | 0.12 | 3.1*
CCOC(=O)C1=C(O)C(=O)N(c2ccc(S(N)(=O)=O)cc2)C1c1ccc(Cl)cc1 (stereo not drawn) | . | -29 | -3 | 0 | -0.62 | 1.3
O=C(Cc1csc(Nc2nc(=S)[nH]c3ccccc23)n1)NCc1cccc(Cl)c1 | . | 39 | 5 | -1 | . | .
Cc1cc(C)cc(NC(=O)CSc2ccc(-c3cccs3)nn2)c1 | -0.97 | . | 23 | 72* | -1.3 | 0
CC(C)(C)CNC(CO)C12CC3CC(CC(C3)C1)C2 (stereo not drawn) | . | -32 | 0 | 0 | -0.017 | -1.1
CCCS(=O)(=O)Nc1c(C(=O)OC)[nH]c2ccccc12 | -0.063 | 14 | -16 | -1 | 0.22 | -0.39
COc1ccc(C(=O)/C=C/c2ccccc2C(F)(F)F)cc1 | . | . | 23 | 54* | -0.14 | -0.82
Cc1nc2c(-c3ccc(F)cc3)c(C)nn2c(C)c1CCC(=O)Nc1ccccc1 | 0.019 | . | . | . | 0.37 | -0.49
CNCCCOc1ccc(C)cc1Br | -0.21 | . | 14 | 11 | 1.4 | 0.41
C/C(=N\Nc1nccnc1Cl)c1ccc(F)cc1 | -0.2 | . | 3 | -3 | 0.36 | 0.31
CN(C)S(=O)(=O)c1cccc(NC(=S)Nc2ccc(Cl)cc2Cl)c1 | 0.64 | -12 | 7 | 9 | 5.5* | 2.2
SMILES | ROMK primary | INS promoter inh | WT yeast gro inh | L major viab | KCC2 mod | Ins promoter up
Cc1ccn2c(NC3CCCC3)c(-c3ccncc3)nc2c1 | 0.0064 | -30 | 18 | 89* | -0.82 | 0.26
COc1cc(OC)cc(C(=O)NNC(=O)c2ccc(S(=O)(=O)N(C)c3ccccc3OC)cc2)c1 | . | . | . | . | 0 | 0.57
Cn1c(=N)n(CC(=O)c2ccc(Br)s2)c2ccccc21 | -1.1 | -60 | 12 | 84* | -0.32 | -0.47
OCCN1CCN(CC#CCn2c3ccccc3c3ccccc32)CC1 | . | . | 8 | 64* | . | -0.39
COc1cc2ncnc(NCc3ccccc3Cl)c2cc1OC | -1.6 | . | 8 | 38 | -1 | 0.76
CC(NC(=O)c1cccc(S(=O)(=O)N2CCN(C)CC2)c1)C1CC2CCC1C2 (stereo not drawn) | 0.058 | . | -6 | 0 | -1 | -0.34
COc1ccc(S(=O)(=O)NC2CC3CCC2C3)cc1Cl (stereo not drawn) | . | 25 | 6 | 2 | -1.9 | 0.37
COC(=O)c1ccc(Nc2cc(C)nc3ccccc23)cc1 | . | . | . | . | . | -1.7
